SMILES strings stand for the structures. Inconclusive results are not listed. Active and inactive are the calls of the source. Unless noted, calls come from the whole dose curve; as a rule, active = well fitted curve in the direction sought with a large enough effect; inconclusive = small, poorly fitted or top-dose-only effect, or another doubt; inactive = no such curve, though single readings can be large; an effect the other way counts as inactive or inconclusive.

The target in assay [1] is Glucocorticoid receptor (Homo sapiens) (UniProt P04150). The assay can be described thus: qHTS assay for small molecule antagonists of glucocorticoid receptor signaling (AID 588533; active = well fitted inhibition curve with a large enough effect in the signal ratio, with a control signal flat, not every such curve was filed as active; the % refers to the signal ratio;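 note: cells stimulated with 2 nM dexamethasone as agonist; % is set by controls: 0 for no effect and ±100 for the full control effect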). In outline: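 Antagonist-mode qHTS: compound titrations added to GRE-bla HeLa cells, then dexamethasone 2 nM final; 18 h, 37 C. CCF4 FRET fluorescence normalized to dexamethasone and DMSO; IC50 from Hill fit.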
(In general: In qHTS, concentration-response curves come from the screen itself.)

The target of assay [2] is Peroxisome proliferator-activated receptor delta (Homo sapiens) (UniProt Q03181). The assay can be described thus: qHTS assay for small molecule agonists of peroxisome proliferator-activated receptor delta signaling (AID 588534; calls by dose curve;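 note: 0% = DMSO basal wells and 100% = positive control agonist at 10 µM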). A digest of the protocol:
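Titration series tested in agonist mode on beta-lactamase reporter cells; 18 hrs at 37 C after a 5 hr pre-incubation. Readout: CCF4 fluorescence, 2 hrs RT. Hill equation gives EC50 and maximal response.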

The nature of assay [3]: qHTS assay for small molecule antagonists of peroxisome proliferator-activated receptor delta signaling (AID 588535; active = well fitted inhibition curve with a large enough effect in the signal ratio, with a control signal flat, not every such curve was filed as active; the % refers to the signal ratio;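 for max response: cells co-treated with a PPAR-delta agonist as stimulator during compound exposure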). The following applies: HEK293T PPARd-UAS-bla, beta-lactamase FRET ratio, 18 h; 460 nm channel. A digest of the protocol: (§1)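 Antagonist-mode qHTS using GeneBLAzer PPAR-delta-UAS-bla HEK293T cells; compound exposure 18 hrs at 37 C over a titration. Ratiometric CCF4 fluorescence at 460/530 nm; concentration-response points fitted to the Hill equation.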

Assay [4] concerns the target Peroxisome proliferator-activated receptor delta (Homo sapiens) (UniProt Q03181). The description is as above. A digest of the protocol:
as §1

Assay [5] has as its target Vitamin D3 receptor (Homo sapiens) (UniProt P11473). The assay can be described thus: qHTS assay for small molecule antagonists of vitamin D receptor signaling (AID 588541; calls by dose curve;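 note: receptor activated by calcitriol during compound treatment; series mostly up to about 77 µM; % is set by controls: 0 for no effect and ±100 for the full control effect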). A digest of the protocol:
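Antagonist-mode beta-lactamase reporter assay: HEK293T VDR-UAS-bla cells were exposed to titrated compound alongside 1-alpha,25-dihydroxyvitamin D3 at 3 nM final for 16 h. Values were normalized to the 50 nM agonist control and DMSO basal, with IC50 and efficacy from Hill equation fits.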

Assay [6] concerns the target Retinoic acid receptor RXR-alpha (Homo sapiens) (UniProt P19793). The assay can be described thus: qHTS assay for small molecule agonists of retinoid X receptor alpha signaling (AID 588544; calls by dose curve;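 note: 0% = DMSO basal wells and 100% = reference agonist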).
The target of assay [7] is Thyroid hormone receptor beta (Homo sapiens) (UniProt P10828). The assay can be described thus: qHTS assay for small molecule agonists of thyroid hormone receptor beta signaling (AID 588545; calls by dose curve). In outline:
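Agonist activity was read as beta-lactamase CCF4 fluorescence (405 ex, 460/530 em), scaled between DMSO (0%) and 10 nM T3 (100%), then Hill-fitted for EC50 and efficacy. HEK 293 TR-UAS-bla cells in 2% charcoal/dextran FBS medium were exposed 18 h at 37 C.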

Assay [8] is described as follows: qHTS assay for small molecule antagonists of retinoid X receptor alpha signaling (AID 588546; active = well fitted inhibition curve with a large enough effect in the signal ratio, with a control signal flat, not every such curve was filed as active; the % refers to the signal ratio;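 note: cells stimulated with 9-cis-retinoic acid as agonist; % is set by controls: 0 for no effect and ±100 for the full control effect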). The following applies: HEK293T RXRa-UAS-bla, beta-lactamase ratio, antagonist mode; measured here: W530 green channel, cytotoxicity proxy. In outline: (§2)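 Beta-lactamase reporter inhibition, read as CCF4 fluorescence ratio (ex 405, em 460/530 nm) after 2 h at RT. HEK293T UAS-bla cells, 2500/well, were stimulated with 9-cis-RA at 500 or 100 nM final alongside test compound for 18 h at 37 C.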

Assay [9] addresses Retinoic acid receptor RXR-alpha (Homo sapiens) (UniProt P19793). The assay is described as above. The following applies: HEK293T RXRa-UAS-bla, beta-lactamase ratio, antagonist mode. In outline:
as §2

Assay [10] in a line: qHTS assay for small molecule activators of the nuclear factor-kappa B (NF-kB) signaling pathway (AID 651749; active = well fitted activation curve with a large enough effect in the signal ratio; the % refers to the signal ratio; note: series mostly up to about 77 µM; % of control where 0% means no effect). The following applies: NF-kB-bla ME-180 cells, beta-lactamase FRET ratio, 16 h; activation: stronger effect = higher value. A digest of the protocol: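 FRET-based beta-lactamase detection in ME-180 cells reports NF-kB response-element-driven transcription following overnight (16 hr) compound treatment.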

The target in assay [11] is Peroxisome proliferator-activated receptor alpha (Homo sapiens) (UniProt Q07869). The assay can be described thus: qHTS assay for small molecule agonists of the peroxisome proliferator-activated receptor alpha (PPARalpha) signaling pathway (AID 651778). Note: % of control where 0% means no effect. The following applies: PathHunter PPARalpha complementation, chemiluminescence, 6 h; max response: stronger effect = higher value. A digest of the protocol: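 Chemiluminescence from complemented enzyme reported PPARalpha activation in cells after 6 hr of compound treatment at 37 C. The detection reagent was incubated for 60 min at room temperature, and compounds were scored as agonists.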

Assay [12] in a line: qHTS assay for small molecule agonists of the antioxidant response element (ARE) signaling pathway measured by Nrf2-dependant transcriptional activity (AID 720636; active = well fitted curve in the direction sought with a large enough effect in the repeat runs; an effect the other way counts as inactive or inconclusive;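 note: HepG2 cells with an ARE-driven luciferase reporter; % of control where 0% means no effect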). A digest of the protocol:
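In HepG2 cells engineered with an Nrf2-responsive luciferase gene, ARE induction was quantified as luminescence after 16 hr compound treatment at 37 C.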

A short description of assay [13]: qHTS assay for small molecule agonists of the antioxidant response element (ARE) signaling pathway measured by Nrf2-dependant transcriptional activity - cell viability counter screen (AID 720653; active = well fitted curve in the direction sought with a large enough effect in the repeat runs; an effect the other way counts as inactive or inconclusive; note: potency is the fitted concentration of half-maximal effect). The following applies: ARE-bla HepG2 viability, CellTiter-Glo ATP luminescence, 16 h; max response: stronger effect = lower value. A digest of the protocol: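 Cytotoxicity counter screen: intracellular ATP quantified by CellTiter-Glo luminescence in the same ARE-bla HepG2 plates, after 16 h compound exposure and a 2 h beta-lactamase substrate step.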

A short description of assay [14]: qHTS assay for cell viability of HEK293 cells (AID 743288). Note: nearly all actives have a fitted effect of over 50% in size. Note: potency is the fitted concentration of half-maximal effect. The following applies: ATP luminescence (CellTiter-Glo), 18 h; max response: stronger effect = lower value. In outline:
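Steps: plate 2,000 parental HEK293 cells per well; incubate ≥5 h, 37 C; add compounds in DMSO; incubate 18 h, 37 C; add CellTiter-Glo; wait 30 min at room temperature; read luminescence.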

Assay [15] in a line: qHTS assay for cell viability of the p53RE-bla HCT-116 cell line (AID 743292). Note: % is set by controls: 0 for no effect and ±100 for the full control effect; nearly all actives have a fitted effect of over 55% in size. A digest of the protocol: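 Intracellular ATP of p53RE-bla HCT-116 cells measured by luciferase luminescence following 16 h compound incubation at 37 C; DMSO-only wells served as vehicle controls.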
The target in assay [16] is Nuclear receptor subfamily 1 group I member 2 (Rattus norvegicus) (UniProt Q9R1A7). Kind of assay: qHTS assay for small molecule activators of the rat pregnane X receptor (rPXR) signaling pathway (AID 651751; call rule not given here; note: 0% is about no effect). The following applies: rPXR reporter cells, luciferase (One-Glo), 24 h.
The target of assay [17] is Estrogen receptor (Homo sapiens) (UniProt P03372). Kind of assay: qHTS assay for small molecule agonists of estrogen receptor alpha signaling (AID 588514; calls by dose curve;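 note: 0% = vehicle only and 100% = reference agonist; nearly all actives have a fitted effect of over 70% in size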). A digest of the protocol: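 Read-out: CCF4 fluorescence from a beta-lactamase reporter in ER-alpha-UAS-bla HEK 293 cells after 18 hrs of compound exposure at 37 C. Normalized to 20 nM 17-beta-estradiol (100%) and DMSO (0%).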

In assay [18] the target is Thyroid hormone receptor beta (Homo sapiens) (UniProt P10828). The assay can be described thus: qHTS assay for small molecule antagonists of thyroid hormone receptor beta signaling (AID 588547; active = well fitted inhibition curve with a large enough effect in the signal ratio, with a control signal flat, not every such curve was filed as active; the % refers to the signal ratio;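 note: cells stimulated with 0.4 nM T3 agonist during compound exposure; series mostly up to about 77 µM; % is set by controls: 0 for no effect and ±100 for the full control effect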). The following applies: TR-UAS-bla HEK293, beta-lactamase ratio, antagonist mode, 18 h. In outline:
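Inhibition of T3-driven (0.4nM final) beta-lactamase reporter activity was measured over 0.59 nM to 92 uM compound after 18 h at 37 C. The cells were GripTite HEK293 TR-UAS-bla in charcoal/dextran-stripped serum, with CCF4 ratio read-out and IC50 from Hill fits.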

The nature of assay [19]: qHTS assay for small molecule activators of the p53 signaling pathway (AID 651743; active = well fitted activation curve with a large enough effect in the signal ratio, not every such curve was filed as active; the % refers to the signal ratio; note: series mostly up to about 92 µM; % of control where 0% means no effect). The following applies: HCT-116 p53RE-bla, beta-lactamase FRET ratio, 16 h; activation: stronger effect = higher value. A digest of the protocol:
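A beta-lactamase reporter under p53 response element control, stably carried by HCT-116 cells, reported pathway activation. Test compounds were applied for 16 hours at 37 C, and fluorescence was measured 2 hours after adding the B/G FRET substrate.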

A short description of assay [20]: qHTS assay for environmental chemicals that activate the Aryl hydrocarbon Receptor (AhR) signaling pathway (AID 651777). Note: % of control where 0% means no effect; nearly all actives have a fitted effect of over 15% in size. The following applies: 1A2-DRE human hepatoma cells, luciferase, 24 h; activation: stronger effect = higher value. In outline: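 Measured luciferase activity, read 30 min after One-Glo addition at room temperature, from human hepatoma cells bearing a dioxin response element–CYP1A2 promoter reporter and exposed to compound for 24 hr at 37 C.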

Sequence of Estrogen receptor (Homo sapiens) (P03372 whole entry, looked up): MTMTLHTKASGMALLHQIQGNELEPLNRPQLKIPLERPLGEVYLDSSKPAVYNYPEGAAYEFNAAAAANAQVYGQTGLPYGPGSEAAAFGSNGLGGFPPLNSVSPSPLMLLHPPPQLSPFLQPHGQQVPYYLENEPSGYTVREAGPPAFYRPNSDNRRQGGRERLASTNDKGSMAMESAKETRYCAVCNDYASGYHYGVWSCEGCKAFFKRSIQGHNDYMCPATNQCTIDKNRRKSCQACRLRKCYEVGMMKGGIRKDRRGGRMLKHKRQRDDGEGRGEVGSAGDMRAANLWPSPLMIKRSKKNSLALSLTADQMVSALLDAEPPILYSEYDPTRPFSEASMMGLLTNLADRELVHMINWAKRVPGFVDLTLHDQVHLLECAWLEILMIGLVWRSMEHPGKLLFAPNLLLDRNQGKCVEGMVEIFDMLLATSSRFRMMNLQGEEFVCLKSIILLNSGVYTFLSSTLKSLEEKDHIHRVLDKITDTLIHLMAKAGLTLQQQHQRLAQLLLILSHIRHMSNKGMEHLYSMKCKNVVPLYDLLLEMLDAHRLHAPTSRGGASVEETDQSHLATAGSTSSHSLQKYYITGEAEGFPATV
Sequence of Retinoic acid receptor RXR-alpha (Homo sapiens) (P19793 whole entry, looked up): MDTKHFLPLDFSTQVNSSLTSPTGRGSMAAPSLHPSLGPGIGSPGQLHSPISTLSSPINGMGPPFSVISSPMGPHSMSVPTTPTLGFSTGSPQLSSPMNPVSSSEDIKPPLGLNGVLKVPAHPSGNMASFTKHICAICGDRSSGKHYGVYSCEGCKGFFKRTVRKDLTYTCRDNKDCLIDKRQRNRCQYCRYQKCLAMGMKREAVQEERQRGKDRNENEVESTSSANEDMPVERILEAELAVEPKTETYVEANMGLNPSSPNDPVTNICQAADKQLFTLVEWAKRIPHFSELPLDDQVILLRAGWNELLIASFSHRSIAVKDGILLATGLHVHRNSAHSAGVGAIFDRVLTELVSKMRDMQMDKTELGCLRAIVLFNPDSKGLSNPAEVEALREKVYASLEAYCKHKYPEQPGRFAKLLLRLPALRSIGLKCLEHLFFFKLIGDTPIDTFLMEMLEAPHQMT
Sequence of Glucocorticoid receptor (Homo sapiens) (P04150 whole entry, looked up): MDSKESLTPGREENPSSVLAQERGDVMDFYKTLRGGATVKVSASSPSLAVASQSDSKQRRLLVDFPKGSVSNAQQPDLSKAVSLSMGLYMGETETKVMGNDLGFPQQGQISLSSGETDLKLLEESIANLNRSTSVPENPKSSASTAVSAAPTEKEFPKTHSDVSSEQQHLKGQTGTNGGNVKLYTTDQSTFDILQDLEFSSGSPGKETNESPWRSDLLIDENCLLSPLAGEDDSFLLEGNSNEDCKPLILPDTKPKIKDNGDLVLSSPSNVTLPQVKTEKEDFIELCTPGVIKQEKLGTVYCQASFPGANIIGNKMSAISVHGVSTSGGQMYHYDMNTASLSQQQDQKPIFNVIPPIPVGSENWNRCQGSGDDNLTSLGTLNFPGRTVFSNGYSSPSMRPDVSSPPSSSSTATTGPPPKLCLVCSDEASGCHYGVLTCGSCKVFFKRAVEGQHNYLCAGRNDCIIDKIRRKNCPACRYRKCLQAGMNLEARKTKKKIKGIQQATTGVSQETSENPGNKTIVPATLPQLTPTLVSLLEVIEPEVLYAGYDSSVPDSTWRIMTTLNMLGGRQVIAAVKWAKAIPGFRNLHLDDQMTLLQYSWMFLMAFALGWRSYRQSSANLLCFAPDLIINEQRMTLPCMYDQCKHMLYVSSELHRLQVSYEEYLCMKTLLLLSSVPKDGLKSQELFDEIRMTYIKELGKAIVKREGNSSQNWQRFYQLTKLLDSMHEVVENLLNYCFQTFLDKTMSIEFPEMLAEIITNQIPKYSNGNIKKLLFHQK
Sequence of Vitamin D3 receptor (Homo sapiens) (P11473 whole entry, looked up): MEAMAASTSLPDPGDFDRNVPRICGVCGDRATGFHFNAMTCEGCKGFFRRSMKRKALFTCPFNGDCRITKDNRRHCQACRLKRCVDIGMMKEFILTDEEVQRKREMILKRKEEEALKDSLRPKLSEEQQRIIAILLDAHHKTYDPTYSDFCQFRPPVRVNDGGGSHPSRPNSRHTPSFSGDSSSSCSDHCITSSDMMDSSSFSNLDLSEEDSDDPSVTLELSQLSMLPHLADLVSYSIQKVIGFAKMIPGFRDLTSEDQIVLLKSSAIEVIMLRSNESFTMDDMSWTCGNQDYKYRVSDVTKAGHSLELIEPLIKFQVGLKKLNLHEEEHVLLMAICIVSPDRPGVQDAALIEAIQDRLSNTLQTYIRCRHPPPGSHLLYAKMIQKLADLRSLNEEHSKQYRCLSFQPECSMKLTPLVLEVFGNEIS
Sequence of Thyroid hormone receptor beta (Homo sapiens) (P10828 whole entry, looked up): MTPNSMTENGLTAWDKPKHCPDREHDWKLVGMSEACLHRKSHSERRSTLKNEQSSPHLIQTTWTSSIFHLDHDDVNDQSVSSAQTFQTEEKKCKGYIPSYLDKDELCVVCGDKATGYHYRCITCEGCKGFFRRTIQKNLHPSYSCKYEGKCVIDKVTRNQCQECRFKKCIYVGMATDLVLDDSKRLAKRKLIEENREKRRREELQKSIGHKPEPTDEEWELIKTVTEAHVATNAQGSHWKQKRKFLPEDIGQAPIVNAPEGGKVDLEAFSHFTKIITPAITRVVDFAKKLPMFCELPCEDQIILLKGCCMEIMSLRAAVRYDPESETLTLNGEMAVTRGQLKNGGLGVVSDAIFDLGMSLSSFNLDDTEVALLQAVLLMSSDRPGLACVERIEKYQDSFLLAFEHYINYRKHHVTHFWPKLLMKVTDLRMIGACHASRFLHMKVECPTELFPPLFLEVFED
Sequence of Peroxisome proliferator-activated receptor delta (Homo sapiens) (Q03181 whole entry, looked up): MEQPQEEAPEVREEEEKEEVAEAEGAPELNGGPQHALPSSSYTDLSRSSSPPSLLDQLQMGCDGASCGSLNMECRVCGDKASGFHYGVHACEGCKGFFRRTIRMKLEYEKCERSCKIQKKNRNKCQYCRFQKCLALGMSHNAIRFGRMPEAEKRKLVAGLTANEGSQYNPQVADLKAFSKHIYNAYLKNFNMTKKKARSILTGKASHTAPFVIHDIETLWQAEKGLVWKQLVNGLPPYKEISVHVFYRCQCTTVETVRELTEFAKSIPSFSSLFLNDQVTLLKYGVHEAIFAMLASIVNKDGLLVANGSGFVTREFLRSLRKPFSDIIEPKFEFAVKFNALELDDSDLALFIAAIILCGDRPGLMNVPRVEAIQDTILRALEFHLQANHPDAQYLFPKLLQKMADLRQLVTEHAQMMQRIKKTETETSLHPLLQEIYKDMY
Sequence of Nuclear receptor subfamily 1 group I member 2 (Rattus norvegicus) (Q9R1A7 whole entry, looked up): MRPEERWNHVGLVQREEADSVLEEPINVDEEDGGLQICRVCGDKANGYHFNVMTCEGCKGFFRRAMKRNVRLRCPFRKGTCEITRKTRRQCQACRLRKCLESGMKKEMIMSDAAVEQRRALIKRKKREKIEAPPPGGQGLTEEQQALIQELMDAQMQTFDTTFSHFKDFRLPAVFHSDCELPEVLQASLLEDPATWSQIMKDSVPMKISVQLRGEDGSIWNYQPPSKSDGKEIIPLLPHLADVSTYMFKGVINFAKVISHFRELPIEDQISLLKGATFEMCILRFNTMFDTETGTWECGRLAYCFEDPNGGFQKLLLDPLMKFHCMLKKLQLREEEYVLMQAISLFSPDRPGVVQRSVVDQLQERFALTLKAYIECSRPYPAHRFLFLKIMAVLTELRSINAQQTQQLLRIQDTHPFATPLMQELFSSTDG
Sequence of Peroxisome proliferator-activated receptor alpha (Homo sapiens) (Q07869 whole entry, looked up): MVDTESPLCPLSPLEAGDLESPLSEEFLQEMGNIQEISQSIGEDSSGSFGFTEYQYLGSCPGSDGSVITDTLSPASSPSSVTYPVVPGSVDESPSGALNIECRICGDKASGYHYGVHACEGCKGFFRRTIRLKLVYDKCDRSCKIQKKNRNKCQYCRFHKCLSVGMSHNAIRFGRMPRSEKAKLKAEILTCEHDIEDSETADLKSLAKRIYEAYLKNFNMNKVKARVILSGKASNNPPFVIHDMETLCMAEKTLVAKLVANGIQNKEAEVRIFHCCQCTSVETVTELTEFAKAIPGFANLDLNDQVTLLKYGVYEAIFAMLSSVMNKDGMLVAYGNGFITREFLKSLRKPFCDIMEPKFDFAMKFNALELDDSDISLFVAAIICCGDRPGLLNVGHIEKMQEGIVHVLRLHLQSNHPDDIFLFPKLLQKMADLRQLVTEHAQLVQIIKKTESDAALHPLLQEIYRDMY

As for `O=Cc1cccc(Oc2ccccc2)c1`, the Potency entry in assay [1], in assay [4], in [5], in assay [6], in assay [7] and in [12] was “inactive” in each case. Further, in [15], the Potency result was “inactive”. In [2], the outcome was inactive. Also, the max response was 10.7% in [3]; 1.81% in assay [8]; 1.63% (inactive) in assay [9]; 4.39% (inactive) in assay [11]; 2.38% (inactive) in [13]; -4.08% (inactive) in [14]. The max response in [16] was 0.0469% (inactive). The activation in assay [10] is -0.909% (inactive).
As for `CC(C)(C)C(O)C(Oc1ccc(-c2ccccc2)cc1)n1cncn1` (centres undefined), the Potency result in [17], in assay [1], in assay [4], in assay [5], in [7] and in assay [12] was “inactive” throughout. Also, the Potency entry in assay [15] was “inactive”. The max response in assay [3] was -42.4%; in [11], 1.37% (inactive); in [13], -1.48% (inactive); in assay [14] it was -21.2% (inactive). In [18], the activity change % (negative = inhibition) is -13.8% (inactive). Moreover, the activation in assay [19] was 6.28% (inactive); in assay [10], -1.06% (inactive); in assay [20], 0.741% (inactive).
Take `COP(=O)(OC)SCn1c(=O)oc2cc(Cl)cnc21`: the Potency entry in assay [17], in assay [1], in [12] and in [15] was “inactive” each time. The call in assay [2] was inactive. The activation is 13.8% (inactive) in assay [19] and -1.51% (inactive) in assay [10]. Also, the max response in assay [11] is -1.8% (inactive); in assay [13], -47.9% (inactive); in assay [16], -7.83% (inactive).
Consider `CS/C(C)=N/OC(=O)N(C)SN(C)C(=O)O/N=C(\C)SC`, for which the Potency entry in assay [17], in [1], in assay [4], in assay [7], in assay [12] and in [15] was “inactive” throughout. The call in assay [2] was inactive. In addition, the max response is -23.5% in [3]; 3.2% in [8]; 15.5% (inactive) in assay [9]; -1.01% (inactive) in assay [11]; 6.17% (inactive) in [13]; -6.07% (inactive) in assay [14]. Besides, in assay [16], the max response was -5.16% (inactive). In addition, the activity change % (negative = inhibition) in [18] was -7.26% (inactive). In addition, the activation in [19] is -1.16% (inactive); in assay [10], -0.513% (inactive); in assay [20], 3.44% (inactive).
Consider `CCNc1nc(Cl)nc(NC(C)(C)C)n1`, for which the Potency entry in assay [17], in [1], in assay [4], in assay [5], in [7] and in assay [12] was “inactive” each time. Moreover, in assay [15], the Potency result is “inactive”. Also, the molecule was classed as inactive in assay [2]. Further, the max response in assay [3] was 33.2%; in [11] it was 0.909% (inactive); in assay [13], -4.66% (inactive); in assay [14], -13.7% (inactive); in [16], 4.19% (inactive). For the same molecule, the activity change % (negative = inhibition) in assay [18] is -28% (inactive). The activation in assay [10] was -1.02% (inactive); in [20] it was 6.82% (inactive).
For the molecule `Cc1[nH]c(=O)n(C(C)(C)C)c(=O)c1Cl`, the Potency result in [17], in assay [6], in [12] and in assay [15] was “inactive” each time. In addition, the activity change % (negative = inhibition) in assay [18] is 8.21% (inactive). Besides, the activation in assay [10] was -0.578% (inactive); in [20], 0.775% (inactive). The results for the max response in assay [11], in assay [13] and in assay [16] were -1.56% (inactive), 0.82% (inactive) and 0.145% (inactive), respectively.
In the case of `O=[N+]([O-])c1ccc(Cl)c([N+](=O)[O-])c1`, the Potency result in [17], in [12] and in [15] was “inactive” in each case. The call in [2] was inactive. For the same molecule, the activation in assay [20] was -11.5% (inactive). Besides, the max response in assay [11] was -3.79% (inactive); in assay [16] it was -13.5% (inactive). Besides, the Potency was 44.7 µM (active) in [13] and 50.1 µM (active) in assay [14].

For the origin of these results see PubChem BioAssay (NCATS).
